Assay outcomes as filed in PubChem.
BLM helicase inh = inhibitors of human Bloom syndrome helicase BLM. P54132. recombinant BLM DNA unwinding, fluorescence dequenching. Potency, µM (highest dose often 56.1 µM), without a hit: at the top dose activity change, negative = inhibition, usual class: inhibitors. hit rate 0.2% among 350,000. AID 2528;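 further: plate controls were vehicle for no effect and no enzyme for full effect; nearly all actives have a fitted effect of over 35% in size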
FEN1 inhibitor = inhibitors of human flap endonuclease 1 | Recombinant FEN1 flap cleavage, fluorescence, 15 min | Potency, µM (titrated, usually from 114 µM), inactives show at the highest dose activity change, negative = inhibition, most hits filed as inhibitors | hit rate 0.35% among 390,000; further: nearly all actives have a fitted effect of over 65% in size
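Reaction started by adding substrate (50 nM final) to 10 nM enzyme after 15 min room-temperature compound preincubation. Reads at 0 and 15 min, with data normalized and fitted to a four-parameter Hill equation.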
RECQ1 inh = inhibitors of human RECQ1 DNA helicase. P46063. RECQ1 DNA unwinding, red fluorescence kinetic read. Potency, µM (series often up to 57.3 µM), inactives show at the top dose activity, negative = inhibition, actives largely listed as inhibitors. hit rate 0.54% among 240,000. AID 2549;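 further: plate controls were vehicle for no effect and no enzyme for full effect; nearly all actives have a fitted effect of over 30% in size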
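RECQ1T1 50 nM; forked duplex (20 bp + 30-nt ss tails) 200 nM, ATP 2 mM final; pH 8.0, 2 mM MgCl2, 2.5 ug/ml poly(dI-dC); 15 min compound preincubation; discontinuous kinetic read over 2 h at RT.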
APE1 inh-1 = APE1 (human) endonuclease inhibition; P27695; recombinant APE1, TAMRA/BHQ-2 abasic DNA cleavage fluorescence; Potency, µM (titrated, usually from 65.8 µM), for inactives: top-dose activity change, negative = inhibition, most hits filed as inhibitors; hit rate 0.35% among 350,000; AID 2517;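 further: plate controls were vehicle for no effect and reference inhibitor for full effect; nearly all actives have a fitted effect of over 55% in size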
Target sequence (P27695 whole entry, looked up): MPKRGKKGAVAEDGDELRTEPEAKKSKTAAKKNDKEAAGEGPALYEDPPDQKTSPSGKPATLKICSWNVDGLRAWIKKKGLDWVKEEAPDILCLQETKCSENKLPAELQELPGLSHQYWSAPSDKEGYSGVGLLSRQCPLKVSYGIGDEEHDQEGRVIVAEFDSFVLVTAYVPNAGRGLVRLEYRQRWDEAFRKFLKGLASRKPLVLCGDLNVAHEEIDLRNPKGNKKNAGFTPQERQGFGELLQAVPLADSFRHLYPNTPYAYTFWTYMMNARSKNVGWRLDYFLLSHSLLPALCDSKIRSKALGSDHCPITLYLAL
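0.75 nM APE1 + cpd, 15 min RT; start w/ 50 nM TAMRA/BHQ-2 THF-abasic dsDNA; kinetic fluor 525/598 nm ×3 reads @60 s; Δ(read3−read1); normalized to DMSO and NSC13755 control wells.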
Tb PGK inh = T. brucei PGK inhibition; PGK/GAPDH coupled, Kinase-Glo luminescence, 60 min; Potency, µM (top dose mostly 57.5 µM), without a hit: at the top dose activity change, negative = inhibition, actives largely listed as inhibitors; hit rate 0.043% among 380,000; AID 602233; further: nearly all actives have a fitted effect of over 60% in size
Target sequence (P07378 whole entry, looked up): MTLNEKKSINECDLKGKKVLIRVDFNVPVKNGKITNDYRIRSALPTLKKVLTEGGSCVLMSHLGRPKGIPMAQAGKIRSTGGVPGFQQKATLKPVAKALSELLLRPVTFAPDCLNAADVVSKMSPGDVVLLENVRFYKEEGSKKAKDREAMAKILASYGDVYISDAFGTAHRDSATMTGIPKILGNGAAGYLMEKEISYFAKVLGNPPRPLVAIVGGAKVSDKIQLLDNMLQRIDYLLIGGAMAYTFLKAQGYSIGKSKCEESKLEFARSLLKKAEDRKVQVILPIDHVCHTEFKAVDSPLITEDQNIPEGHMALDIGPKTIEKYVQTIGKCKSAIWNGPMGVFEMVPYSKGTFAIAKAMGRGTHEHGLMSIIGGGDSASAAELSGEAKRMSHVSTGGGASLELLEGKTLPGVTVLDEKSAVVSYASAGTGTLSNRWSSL
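Recombinant glycosomal PGK reaction used 1,3-bisphosphoglycerate generated in-well by GAPDH (100nM final) in 100mM TEA pH 7.6, 5mM MgCl2, 0.01% Tween-20. After 60 minutes at room temperature, ATP was read by Kinase-Glo Plus luminescence end-point.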
APE1 dye cs = displaces fluorescent dye from DNA, flagging APE1 artifacts | DNA fluorescent dye displacement counterscreen, fluorescence | hit rate 7% among 480 | Potency, µM (top dose mostly 28.5 µM), for inactives: at the highest dose activity change, negative = inhibition, hits mostly inhibitors | shares compounds with APE1 inh-1;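 further: loss of thiazole orange fluorescence as the dye is displaced from duplex DNA; 0% = ThO with dsDNA and no compound and -100% = ThO without dsDNA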
EndoIV counter = counter-screen for APE1 inhibitors: inhibitors of E. coli endonuclease IV; Potency, µM (doses to about 27.1 µM), for inactives: at the highest dose activity change, negative = inhibition, most hits filed as inhibitors; shares compounds with APE1 inh-1; E. coli Endo IV, fluorogenic AP-site DNA cleavage; hit rate 4% among 560; AID 2565;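 further: plate controls were uninhibited enzyme wells for no effect and no enzyme buffer wells for full effect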
APE1 inh-2 = APE1 (human) endonuclease inhibition, confirmation; Potency, µM (top dose mostly 57.1 µM), for inactives: at the highest dose activity change, negative = inhibition, actives largely listed as inhibitors; purified APE1, fluorogenic abasic-site DNA cleavage; shares compounds with APE1 inh-1; AID 2572; hit rate 44% among 750; further: nearly all actives have a fitted effect of over 30% in size
APE1 FP = displaces DNA from human APE1 in FP assay; shares compounds with APE1 inh-1; APE1 binding to TAMRA-labelled double-stranded DNA, fluorescence polarization displacement; Potency, µM (top dose mostly 28.5 µM), without a hit: at the top dose activity, negative = inhibition, hits mostly inhibitors; hit rate 7% among 480
Numbers without * were called inactive; i = inactive; u = inconclusive; x = no result given; ! = not confirmed by another sample; [ ] = remark or other dose. Sampled rows, rich in hits. Any-hit rate of the full collection: about 0.74%. The call rests on the fitted dose curve; in most records, active means well fitted curve in the direction sought with a large enough effect; inconclusive means small, poorly fitted or top-dose-only effect, or another doubt; inactive means no such curve, though single readings can be large; an effect the other way counts as inactive or inconclusive. Unless noted, on the % scale 0 is the no-effect control and ±100 the full control effect; potency means the concentration at half of the fitted maximal effect.

SMILES	BLM helicase inh	FEN1 inhibitor	RECQ1 inh	APE1 inh-1	Tb PGK inh	APE1 dye cs	EndoIV counter	APE1 inh-2	APE1 FP
CC(C)CSC1=NSC2=NC(=O)/C(=C\c3coc4ccccc4c3=O)C(=N)N12	-24%	u	u	1%	-12%	x	x	x	x
N/C(=N\OC(=O)c1ccc(OCC(F)(F)F)nc1)c1ccc(Cl)cc1	-5%	-1%	i	-11%	-6%	x	x	x	x
COc1ccc2c(c1)cc(C(O)c1ccccn1)n2S(=O)(=O)c1ccccc1 (stereo not given)	-3%	-9%	-13%	u	-10%	x	x	x	x
CC(N=Cc1cccc(O)c1O)c1ccccc1 (stereo not given)	-10%	35µM*	22µM*	14µM*	-9%	5%	13%	-7%[24.4 µM]	-3%
Cc1cc2ccccc2cc1C(=O)c1ccccc1	x	1%	x	x	7%	x	x	x	x
CC(C)(C)OC(=O)C[C@H]1C/C=C\C[C@@H](CC(=O)N(CCO)Cc2ccccc2)C(=O)NCCOC1=O	x	25%	x	15%	0%	x	x	x	x
COc1ccc2cc3cc(C(=O)NCc4cccs4)oc3nc2c1	-23%	u	-7%	1%	-13%	x	x	-12%	x
COc1cccc2c1C(=O)c1c(O)c3c(c(O)c1C2=O)C[C@@](O)(C(=O)CO)C[C@@H]3O[C@H]1C[C@H](N)[C@@H](O)[C@H](C)O1	x	u	x	x	-8%	x	x	x	x
O=C1NN(c2ccccc2)C(=O)C1=Cc1ccccc1O	x	x	x	x	-2%	x	x	x	x
COC(=O)c1ccc(N2NC(=O)/C(=C/c3ccc(-c4ccc(Cl)c(C(=O)O)c4)o3)C2=O)cc1	-10%	u	u	25µM*	u	6.3µM*	-7%	u	0%
COc1ccc(N2CC(C(=O)Nc3c4c(nn3-c3ccc(OC)cc3)CS(=O)(=O)C4)CC2=O)cc1 (stereo not given)	0%	35%	x	2%	i	x	x	x	x
O=C(c1cccc(S(=O)(=O)NCc2ccccc2)c1)N1CCN(Cc2ccccc2)CC1	-3%	6%	-5%	-3%	-5%	x	x	x	x
CN(CC(=O)NC(=O)NCc1ccco1)Cc1nc2ccccc2c(=O)[nH]1	u	-20%	-30%	20µM*	-16%	u	9%	u	u
O=c1c(O)cc(C2Oc3cc(O)cc(O)c3CC2O)cc2c(C3Oc4cc(O)cc(O)c4CC3O)cc(O)c(O)c12 (stereo not given)	28µM*	x	3.2µM*	0.5µM*	x	x	u	2.5µM*	x
Nc1ccc(C(=O)Nc2ccc(Nc3ccncc3)cc2)cc1	4%	-8%	0%	u	-5%	x	x	x	x
Oc1ccc2c(c1)OC(c1ccc(O)c(O)c1)C(O)C2 (stereo not given)	-3%	x	-11%	u	x	x	x	x	x
O=C(O)/C(=C\c1cccs1)Sc1nnc(-c2ccc(F)cc2)o1	1%	-12%	-1%	3%	-3%	x	x	x	x
O=c1cc(-c2ccccc2)oc2cc(O)c(O)c(O)c12	16µM*!	35µM*	28µM*	5.6µM*	-14%	1µM*	186%[57.1 µM]	0.63µM*	18%[57.1 µM]
O=C(c1ccco1)N1CCN(C(=O)c2ccc(CS(=O)c3cccc(Cl)c3)o2)CC1 (stereo not given)	1%	-5%	x	34%	-4%	x	x	x	x
CCN(CC)Cc1cc(O)c(CN(CC)CC)cc1O	-2%	u	25µM*	6.3µM*	-26%	x	x	u	x
Nc1c(C=C2C=CC(=O)C=C2)c(=O)nc2sc(CC(=O)N3CCCCC3)nn12	-1%	-26%	x	65%	-12%	x	x	x	x
O=C(N/N=C/c1ccc2c(c1)OCO2)c1cc2ccccc2o1	-21%	5%	-14%	u	8%	x	x	40µM*	x
COc1cc([N+](=O)[O-])cc(/C=N/NC(=O)CC#N)c1O	-15%	x	u	u	x	-7%	1%	u	u
Cc1ccc(C(=O)c2cn(Cc3ccccc3)c3c(F)cc(F)cc3c2=O)cc1	-4%	2%	x	x	-9%	x	x	x	x
O=C(O)c1cc(-c2cc(C(=O)O)c3ccccc3n2)nc2ccccc12	-1%	x	x	-2%	x	x	x	x	x
SMILES	BLM helicase inh	FEN1 inhibitor	RECQ1 inh	APE1 inh-1	Tb PGK inh	APE1 dye cs	EndoIV counter	APE1 inh-2	APE1 FP
O=c1c(OC2OC(CO)C(O)C(O)C2OC2OC(CO)C(O)C(O)C2OC2OC(CO)C(O)C(O)C2O)c(-c2ccc(O)c(O)c2)oc2cc(O)cc(O)c12 (stereo not given)	-2%	-25%	-8%	u	-21%	-21%	2%	10µM*	u
COc1cccc2c(SCC(=O)N/N=C/c3ccc(O)c(O)c3)cc(C)nc12	u	u	25µM*	8.9µM*	u	-26%	93%	5µM*	-7%
CCCn1c(C)nc2c(c1=O)c1nc3ccccc3nc1n2CCC1=CCCCC1	-3%	-8%	i	-2%	-6%	x	x	x	x
COc1ccc2nc(C)cc(SCC(=O)N/N=C/c3ccc(O)c(O)c3)c2c1	-13%	u	u	u	u	u	115%	7.9µM*	3%
Cc1cncn1CCc1nc2c3ccccc3nc(SCC(=O)Nc3ccc(F)cc3)n2n1	-8%	20%	x	x	u	x	x	x	x
Nc1ccc(NC(=O)c2ccc(C(=O)Nc3ccc(N)cc3)cc2)cc1	5%	-6%	-21%	0%	0%	x	x	u	x
CCN(CC)c1ccc(/C=C/c2nc3ccccc3s2)cc1	-8%	x	14%	5%	x	x	x	x	x
CCOc1ccc(C2C(C(=O)Nc3ccccc3)=C(C)N=c3s/c(=C/c4cccc(OCC(=O)O)c4)c(=O)n32)cc1 (stereo not given)	u	2%	23%	2%	-6%	x	x	x	x
COc1cc2nc(Cl)nc(N3CCN(C)CC3)c2cc1OC	3%	x	-2%	2%	x	x	x	x	x
COc1ccc(/C=C2\SC(=S)N(CCC(=O)Nc3ccc(O)cc3)C2=O)cc1	0%	-1%	x	-7%	i	x	x	x	x
Cc1ccc(C)c(NC(=O)C2CCN(S(=O)(=O)c3c(C)noc3/C=C/c3cccs3)CC2)c1	-2%	-15%	x	x	0%	x	x	x	x
CCc1ccc(C(=O)N2CCC(c3nc(-c4ccc(S(=O)(=O)N5CCCC5)cc4)no3)CC2)cc1	-3%	10%	x	x	8%	x	x	x	x
COc1c(-c2ccc(O)c(O)c2)oc2cc(O)cc(O)c2c1=O	11µM*!	25µM*	18µM*!	u	u	u	59%	u	1%
CN(C)CCNCCCNc1c2ccccc2nc2cccc([N+](=O)[O-])c12	x	-7%	x	x	i	x	x	x	x
